From PubChem BioAssay
Most compounds without a hit are left out; they make up all but 7.5% or so of the library.
FLuc counter = firefly luciferase modulation, counter-screen for miR-21 project; Potency, µM (top dose mostly 57.5 µM), inactives show at the highest dose activity change, negative = inhibition, usual class: inhibitors; hit rate 6.9% among 360,000; P08659; purified FLuc, Km substrates, luminescence inhibition;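 note: plate controls were vehicle for no effect and reference inhibitor for full effect; nearly all actives have a fitted effect of over 55% in size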
Target sequence (P08659 whole entry, looked up): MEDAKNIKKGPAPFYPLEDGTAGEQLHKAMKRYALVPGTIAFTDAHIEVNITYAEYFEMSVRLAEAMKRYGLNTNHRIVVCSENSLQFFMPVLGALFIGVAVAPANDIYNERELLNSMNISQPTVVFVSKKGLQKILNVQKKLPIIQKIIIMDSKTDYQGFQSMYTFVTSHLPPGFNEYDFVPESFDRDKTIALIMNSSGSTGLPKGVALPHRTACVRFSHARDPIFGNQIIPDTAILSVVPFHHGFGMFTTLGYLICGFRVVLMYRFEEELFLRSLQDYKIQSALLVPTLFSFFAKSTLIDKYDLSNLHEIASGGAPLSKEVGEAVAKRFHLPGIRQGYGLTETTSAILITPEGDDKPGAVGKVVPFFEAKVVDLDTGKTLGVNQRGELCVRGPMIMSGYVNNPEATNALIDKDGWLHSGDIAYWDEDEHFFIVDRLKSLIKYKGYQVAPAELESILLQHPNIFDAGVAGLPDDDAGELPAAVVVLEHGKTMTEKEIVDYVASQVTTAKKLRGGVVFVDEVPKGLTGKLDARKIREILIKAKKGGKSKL
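Purified P. pyralis luciferase (10nM final) with 10uM D-luciferin and 10uM ATP (Km levels) in 50mM Tris acetate pH 7.5, 10mM Mg acetate, 0.01% Tween-20, 0.05% BSA; qHTS 6-point titration, ~60 µM downward; luminescence read.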
Luc counter = Kinase-Glo luciferase inhibition (counter-screen) | Potency, µM (titrated, usually from 38.3 µM), for inactives: at the highest dose activity change, negative = inhibition, hits mostly inhibitors | Kinase-Glo luciferase, ATP luminescence, 8 min | hit rate 0.28% among 200,000 | Q27757; note: % is set by controls: 0 for no effect and ±100 for the full control effect; nearly all actives have a fitted effect of over 60% in size
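Luminescence was the read-out, taken after 8-minute incubation at ambient temperature. Luciferase turned over luciferin with 10 uM ATP in imidazole pH 7.2 buffer containing KCl, MgCl2, Tween 20 and BSA.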
NPC1 prom act = activates the NPC1 promoter. Potency, µM (highest dose often 9.22 µM), without a hit: top-dose activation, most hits filed as activators. AID 485313. hit rate 2.4% among 320,000. Huh7 NPC1 promoter luciferase reporter, 24 h; note: % of control where 0% means no effect; nearly all actives have a fitted effect of over 60% in size
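Huh7 reporter cells (NPC1 promoter driving luciferase) are dosed with compound for 24 h at 37 °C, 5% CO2; luciferase detection reagent is then added and luminescence measured after 10 min at ambient temperature.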
Rab9 prom act = activators of Rab9 promoter. AID 485297. hit rate 2.8% among 320,000. Huh7 Rab9 promoter-luciferase reporter, luminescence, 24 h. Potency, µM (doses to about 9.22 µM), for the others: at the top dose activation, negative = inhibition, most hits filed as activators; note: % of control where 0% means no effect; nearly all actives have a fitted effect of over 60% in size
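Huh7 cells stably carrying a Rab9 promoter-luciferase reporter, 1500 cells per well in OP-MEM I with 10% FBS, treated with compound 24 hours at 37C. Luciferase activity read by luminescence after 10 minutes with Amplite reagent.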
SMN2 splice up = SMN2 splice variant enhancement; hit rate 2.8% among 210,000; HEK293 SMN2-luciferase splicing reporter, luminescence, 30-36 h; AID 1458; Potency, µM (titrated, usually from 46.1 µM), without a hit: at the top dose activity change, positive = activation, hits mostly activators; note: % of control where 0% means no effect; nearly all actives have a fitted effect of over 55% in size
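HEK293 cells carry an SMN2 […]–luciferase reporter in which exon 7 inclusion puts luciferase in frame. Cells were plated 10-12 h before compound addition, then incubated 30-36 h at 37C. ONE-Glo luminescence was read; sodium butyrate at 4.5 mM final served as control.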
ELG1 genotoxic = induces genotoxicity in HEK293T cells with luciferase-tagged ELG1. hit rate 1.3% among 330,000. HEK293T ELG1-luciferase reporter, luminescence, 16 h. AID 504466. Potency, µM (top dose mostly 46 µM), inactives show at the highest dose activity change, positive = activation, most hits filed as activators; note: % of control where 0% means no effect; nearly all actives have a fitted effect of over 60% in size
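Screening used a luciferase reporter fused to human ELG1 in HEK293T cells. Luminescence was read on a CCD plate imager after 16 hr exposure and 30 min ONE-Glo incubation.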
* marks the source's active call; other numbers are inactive results; [ ] = remark or other dose. Calls come from the whole dose curve; as a rule, active = well fitted curve in the direction sought with a large enough effect; inconclusive = small, poorly fitted or top-dose-only effect, or another doubt; inactive = no such curve, though single readings can be large; an effect the other way counts as inactive or inconclusive. Potency is the fitted concentration of half-maximal effect.

Results for CCOCC(=O)Nc1nc2ccc(OC)cc2s1 ?
FLuc counter: 12µM*; Luc counter: -20%; NPC1 prom act: 2µM*; Rab9 prom act: 1.4µM*; SMN2 splice up: 11µM*; ELG1 genotoxic: 5.2µM*

How did COCCNC(=O)/C(C#N)=C/c1ccc(SC)cc1 do in these assays?
FLuc counter: 19µM*; Luc counter: -1%; NPC1 prom act: -5%; Rab9 prom act: -1%; SMN2 splice up: 1%; ELG1 genotoxic: inconclusive

How did CCOC(=O)/C(C#N)=C/c1ccc(OC)c(OC)c1 do in these assays?
FLuc counter: 2%[2.3 µM]; Luc counter: 4%; NPC1 prom act: -4%; Rab9 prom act: -1%; ELG1 genotoxic: -1%

Results for Cc1ccc(NCc2ccccc2O)cc1C ?
FLuc counter: inconclusive; Luc counter: -2%; NPC1 prom act: 14%; Rab9 prom act: 20%; SMN2 splice up: 17%; ELG1 genotoxic: inconclusive

Results for O=C(Nc1cccc([N+](=O)[O-])c1)c1ccc2c(c1)OCCO2 ?
FLuc counter: 7.6µM*; Luc counter: -4%; NPC1 prom act: 3.5µM*; Rab9 prom act: inconclusive; SMN2 splice up: 18µM*; ELG1 genotoxic: inconclusive

How did COc1ccc(NC(=O)c2ccc(-c3ccc(OC)cc3)s2)cc1 do in these assays?
FLuc counter: -1%; Luc counter: 0%; NPC1 prom act: -6%; Rab9 prom act: 3%; SMN2 splice up: 10µM*; ELG1 genotoxic: 9%

Results for CN(C)S(=O)(=O)c1ccc2c(c1)N(CC(=O)NCc1cccc(Br)c1)C(=O)CS2 ?
FLuc counter: -1%

How did CCOC(=O)c1c(S(=O)(=O)NCC(=O)N2CCN(c3cccc(Cl)c3)CC2)c(C)n(C)c1C do in these assays?
FLuc counter: -7%

How did O=C(O)c1cccc(NC(=O)c2ccc3c(c2)C(=O)N(Cc2ccco2)C3=O)c1 do in these assays?
FLuc counter: 0.95µM*; Luc counter: -2%; NPC1 prom act: 0%; Rab9 prom act: -3%; ELG1 genotoxic: 1%

How did Cc1ccsc1C(=O)Nc1nccs1 do in these assays?
FLuc counter: inconclusive; NPC1 prom act: inconclusive; Rab9 prom act: inconclusive; ELG1 genotoxic: 25%

Results for CCc1ccc2oc(C(=O)Nc3nc(-c4ccccc4)ns3)c(C)c2c1 ?
FLuc counter: 5.4µM*; SMN2 splice up: inconclusive

Results for Cc1ccc(NC(=O)CSc2cc(=O)n(C)c3ccc(Cl)cc23)c(Br)c1 ?
FLuc counter: 2%; SMN2 splice up: 0%

How did CCc1ccc(Sc2cc(C(=O)O)c3ccccc3n2)cc1 do in these assays?
FLuc counter: 15µM*

Results for CCN1C(=O)/C(=C/C=C2/Sc3ccccc3N2CCO)SC1=S ?
FLuc counter: -15%; Luc counter: inconclusive; NPC1 prom act: 0%; Rab9 prom act: 1%; SMN2 splice up: -48%; ELG1 genotoxic: 11%

Results for COc1ccc(C(=O)NCC(c2cccnc2)N2CCc3ccccc3C2)cc1 (stereo not given) ?
FLuc counter: -1%

What do the screens show for `O=C(NC1CC1)c1ccc(Cn2c(SCc3ccccc3F)nc3cccnc32)cc1`?
FLuc counter: 4.8µM*

How did CCOC(=O)c1cc(C(=O)NCc2ccc(Cl)cc2Cl)nn1C do in these assays?
FLuc counter: -11%; Luc counter: -4%; NPC1 prom act: -3%; Rab9 prom act: 2%; SMN2 splice up: 4%; ELG1 genotoxic: -2%

How did N#C/C(=C/c1cccc(O)c1)C(=O)NCc1ccc(Cl)cc1 do in these assays?
FLuc counter: -4%; NPC1 prom act: 11%; Rab9 prom act: 3%; ELG1 genotoxic: 10%

Results for Cc1noc(C)c1-c1nccc(N2CCNCC2)n1 ?
Luc counter: -6%; SMN2 splice up: 14%

What do the screens show for `Clc1nc2ccccc2cc1/C=N/Nc1nc2ccccc2[nH]1`?
FLuc counter: 0.19µM*; Luc counter: inconclusive; NPC1 prom act: 3.5µM*; Rab9 prom act: 2.5µM*; SMN2 splice up: 7.9µM*; ELG1 genotoxic: inconclusive

How did COc1ccc2c(c1)CCc1sc(NC(=O)c3cccc(Br)c3)nc1-2 do in these assays?
FLuc counter: -13%

Results for CN(Cc1ccco1)C(=O)c1ccc(CNS(=O)(=O)c2ccc3c(c2)C(C)(C)C(=O)N3C)cc1 ?
FLuc counter: 0%; NPC1 prom act: 0%; Rab9 prom act: -4%; ELG1 genotoxic: 2%

Results for CC(C)(C)c1ccc(C(=O)NCCC(=O)N2CCCC2)cc1 ?
FLuc counter: 9.5µM*; NPC1 prom act: 2.2µM*; Rab9 prom act: 4µM*; ELG1 genotoxic: 21µM*

Results for COc1ccc(Cl)cc1NC(=O)CSC1=Nc2ccccc2C2=NC(CC(=O)NCc3ccc4c(c3)OCO4)C(=O)N12 (stereo not given) ?
FLuc counter: -9%; SMN2 splice up: -12%

What do the screens show for `Cc1cc(C(=O)Nc2ccc(S(=O)(=O)Nc3onc(C)c3C)cc2)c(C)o1`?
FLuc counter: inconclusive; Luc counter: 3%; NPC1 prom act: 0%; Rab9 prom act: 12%; SMN2 splice up: 14%; ELG1 genotoxic: 1%

Results for O=C(NCc1ccccn1)Nc1cccc(Cl)c1 ?
FLuc counter: 19µM*; Luc counter: -4%; NPC1 prom act: 1%; Rab9 prom act: 15%; SMN2 splice up: 3%; ELG1 genotoxic: inconclusive

How did COc1cccc(C2=NC(C)(C)NC(c3ccccc3O)C2)c1 (stereo not given) do in these assays?
FLuc counter: 8.5µM*; Luc counter: -5%; NPC1 prom act: -2%; Rab9 prom act: 3%; SMN2 splice up: -4%; ELG1 genotoxic: 1%

Results for COc1ccccc1NC(=O)c1ccccc1NC(=O)c1cccs1 ?
FLuc counter: 19µM*; NPC1 prom act: -3%; Rab9 prom act: 0%; ELG1 genotoxic: 2%
